# Data reported in the supplement of paper PMC6124720.
# A number with no mark means an inactive call.
# Tested on: Pseudogymnoascus destructans 20631-21
# Test: growth activity index (DuctApe, 0 = no growth, 9 = maximal growth) (index 0-9); higher = more fungal growth (less inhibition), active = 0 or less; extreme values may be limits of the assay
# Settings: temperature: 13 °C, YPD
# [1] = concentration level (1-4, increasing; Biolog proprietary): 1
# [2] = concentration level (1-4, increasing; Biolog proprietary): 2
# [3] = concentration level (1-4, increasing; Biolog proprietary): 3
# [4] = concentration level (1-4, increasing; Biolog proprietary): 4
# 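Further: biolog Phenotype Microarray plates PM21–25, OD595 followed daily over 11 days, growth curves converted to index, mean of two independent experiments.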
Structure (SMILES),growth activity index [1],growth activity index [2],growth activity index [3],growth activity index [4]
CN(CC[C@H](N)CC(=O)N[C@H]1C=C[C@H](n2ccc(N)nc2=O)O[C@@H]1C(=O)O)C(=N)N [Blasticidin S] (Biolog plate: PM24),4.67,4.33,4,4
Nc1ccncc1 [4-Aminopyridine] (Biolog plate: PM25),4.67,4,4.33,1.33
C[n+]1ccc(-c2cc[n+](C)cc2)cc1 [Methyl viologen] (Biolog plate: PM24),1,0 (active),0.333,0.667
[N-]=[N+]=[N-] [Sodium Azide] (Biolog plate: PM23),2.67,1,0 (active),0.333
[Na+].[Na+].[O]=[Cr](=[O])([O-])[O][Cr](=[O])(=[O])[O-] [Sodium Dichromate] (Biolog plate: PM21),4.25,5,5,4.25
CCCCC(C#N)(Cn1cncn1)c1ccc(Cl)cc1 (centres undefined) [Myclobutanil] (Biolog plate: PM22),5.33,0.667,0 (active),0 (active)
[Cl][Ni][Cl] [Nickel chloride] (Biolog plate: PM21),5,4.25,4.5,5
"Nc1ncn[nH]1 [3-Amino-1,2,4-triazole] (Biolog plate: PM22)",0 (active),0 (active),0 (active),0 (active)
[K+].[K+].[O]=[Cr](=[O])([O-])[O-] [Potassium Chromate] (Biolog plate: PM24),3.33,4,4,4.33
[Cl][Cd][Cl] [Cadmium Chloride] (Biolog plate: PM23),4.33,2,0.667,0 (active)
C[C@@H]1C[C@@H]([C@H](O)CC2CC(=O)NC(=O)C2)C(=O)[C@@H](C)C1 [Cycloheximide] (Biolog plate: PM22),5,4,4.33,4.33
N#CO [Sodium Cyanate] (Biolog plate: PM23),5,4.67,4.33,4.67
O=[Se]([O-])[O-].[Na+].[Na+] [Sodium Selenite] (Biolog plate: PM21),6,5.25,6,4.75
CCCCCCCCCCCCCCCC[n+]1ccccc1 [Cetylpyridinium chloride] (Biolog plate: PM21),5.25,0 (active),0 (active),0 (active)
CCCC1COC(Cn2cncn2)(c2ccc(Cl)cc2Cl)O1 (centres undefined) [Propiconazole] (Biolog plate: PM24),4.67,2,1,0.333
N.N.[Cl][Pt][Cl] [Cisplatin] (Biolog plate: PM24),5,4.67,4,4
[N-]=[N+]=CC(=O)OC[C@H](N)C(=O)O [Azaserine] (Biolog plate: PM22),5,4.33,4.67,4.67
[O-][I+3]([O-])([O-])O [Sodium metaperiodate] (Biolog plate: PM23),2,2,4.33,5
O=[As][O-].[Na+] [Sodium Arsenite] (Biolog plate: PM23),4,4.67,4.33,5
O=[As]([O-])([O-])[O-].[Na+].[Na+].[Na+] [Sodium Arsenate] (Biolog plate: PM22),4.67,4.33,4,2
[Cl][Cr]([Cl])[Cl] [Chromium (III) chloride] (Biolog plate: PM23),5.33,4,2,3.33
